# Laboratory results reported in PubChem BioAssay AID463173 (ICCB-Longwood Screening Facility, Harvard Medical School, 2010).
# The whole screen tested about 52,000 compounds, of which about 1,700 (3.3%) were called active. The full list was thinned out, with actives kept by preference. Unmarked numbers belong to inactive results. Cut-off read from the data, not from the text of the source: active = survival mostly below about 52% (no sharp cut-off); inactive = mostly above about 56%.
# Tested on: Wild type
# Assay: growth inhibition of S. aureus wild type versus tarO mutant, primary screen, teichoic acid synthesis inhibitors, RN4220, OD600 (AID 463173)
# Settings: S. aureus RN4220 wild type/DeltatarO growth, OD600, 18 h, active compounds read low, screened at 18.75 µg/mL (by protocol)
row,SMILES,survival
1,Cc1cn2c(=O)cc(COC(=O)c3cccc(NC(=O)COc4ccccc4Cl)c3)nc2s1,124%
2,Cc1cc(N2CCN(C)CC2)nc2ccc(NC(=O)c3ccc(C(C)(C)C)cc3)cc12,-20% (active)
3,CC(=O)c1ccc(C(=O)N(Cc2cccnc2)c2nc3c(Cl)cccc3s2)cc1,119%
4,Cc1cccc(N2CCCC2=Nc2ccc(Br)cc2C#N)c1,116%
5,COc1cccc(C(=O)Nc2nc(-c3nnn(-c4cccc(Cl)c4C)c3C)ns2)c1,-6% (active)
6,CCC(=O)N1CCc2cc(Br)cc(S(=O)(=O)N3CCC(C(=O)Nc4ccc(OC)cc4)CC3)c21,0% (active)
7,CCCc1nn2c(=O)cc(COC(=O)c3cccc(NC(=O)COc4ccc(F)cc4)c3)nc2s1,80%
8,COc1ccc(CCNC(=O)c2ccc(Cn3c(=O)c4ccccc4n(Cc4ccccc4Cl)c3=O)cc2)cc1OC,95%
9,Cc1ccccc1CNC(=O)c1cc2cc(S(=O)(=O)N3CCCCC3)ccc2n1C,66%
10,CCOC(=O)CSc1nc2cc3c(cc2c(=O)n1CCCCCC(=O)NCc1ccc(OC)cc1)OCO3,71%
11,Cc1ccc(C(=O)N2c3ccc(C)cc3C(C)(c3ccccc3)CC2(C)C)cc1 (configuration not stated),2% (active)
12,Cc1ccc(-c2nc3cccc(C)n3c2Nc2ccc3c(c2)OCO3)o1,22%
13,O=C(Nc1ccc(OC(F)(F)F)cc1)c1noc2c1CCCC2,86%
14,CCOC(=O)C1CCN(c2c(C(=O)c3ccc(C)cc3)cnc3ccc(F)cc23)CC1,3% (active)
15,CCOc1ccc(N=C(c2ccccc2)N2CCOCC2)cc1,99%
16,Cc1cccc2c1-c1sc(C(=O)N(C)c3cccc(C(F)(F)F)c3)cc1CO2,24%
17,CCC(=O)N1CCc2cc(S(=O)(=O)NC(CC(C)C)C(=O)NCCc3ccccc3)ccc21 (configuration not stated),127%
18,Cc1ccc2oc(=O)n(CCNC(=O)Nc3ccccc3C)c2c1,119%
19,Cc1nn(C(=O)COc2ccc(Cl)cc2)c(C)c1Sc1ccccc1,88%
20,Cc1cc(Nc2cc(Cl)ccc2C)n2nc(-c3ccccc3)nc2n1,93%
21,Nc1nc2n(n1)C(c1cccs1)CC(c1ccc(Cl)cc1Cl)N2 (configuration not stated),106%

row,SMILES,survival
1,O=C(/C=C/c1cn(CC(O)CN2CCc3ccccc32)c2ccccc12)c1ccc(Br)cc1 (configuration not stated),70%
2,COc1ccccc1N1CCN(C(=O)c2cnn(-c3ccc(F)cc3F)c2C2CCNCC2)CC1,0% (active)
3,CC(C)(C)c1ccc(C(=O)NCC(c2ccco2)S(=O)(=O)c2ccc(F)cc2)cc1 (configuration not stated),131%
4,COc1ccc(/C=C\C(=O)NC2CC(=O)N(c3ccccc3)C2)cc1OC (configuration not stated),134%
5,CC(C)(C)c1ccc(OCc2nc3ccccc3n2CCOc2ccccc2)cc1,7% (active)
6,O=C(Nc1cccc(NC(=O)C2CCCO2)c1)c1ccco1 (configuration not stated),102%
7,Cc1ccc(Nc2c(-c3ccc(C)s3)nc3ncccn23)cc1,43%
8,CCOc1ccc(CCNC(=O)c2cn(-c3cccc(OC)c3)c(=O)c3ccccc23)cc1,87%
9,CCOC(=O)c1nnn(C(CC)C(=O)Nc2ccc(F)cc2)c1C(=O)OCC (configuration not stated),99%
10,COc1ccc(-c2nc3c4ccccc4n(CC(=O)N4CCN(c5ccccc5F)CC4)c(=O)n3n2)cc1,91%
11,CCOc1ccc(Cn2c(-c3ccc(OCC)c(OC)c3)nc3ccccc32)cc1OC,94%
12,COc1ccc(Cn2c(=O)sc3ccccc32)cc1,111%
13,CCOC(=O)c1cccc(Nc2ccc3cc(S(=O)(=O)N4CCCCC4)ccc3n2)c1,-3% (active)
14,CC1CCC(Nc2nc3c(-c4cccc(C(F)(F)F)c4)nnn3c3ccccc23)CC1 (configuration not stated),-1% (active)
15,CCOc1ccc(NC(=O)Cn2cc(C(=O)C3CC3)c3ccccc32)cc1,78%
16,Cc1ccc(OCC(=O)Nc2ccc3nc(SCC(=O)N4CCCC4)sc3c2)cc1,91%
17,CCOc1ccccc1N1CC(c2nc3ccccc3n2CCCCOc2cc(C)ccc2C)CC1=O (configuration not stated),43%
18,Clc1ccc(Nc2c(-c3ccccc3Cl)nc3ccc(Cl)cn23)cc1,25%
19,Cc1cn2c(=O)cc(COc3cccc(NC(=O)c4ccccc4Cl)c3)nc2s1,88%
20,COc1ccc2c(c1)c1c(c(=O)n(CCc3ccccc3)c(=O)n1Cc1cccc(F)c1)n2C,63%
21,CC(=O)c1ccc(NC(=O)Cn2nc(C(F)(F)F)c3c2CCC3)cc1,66%

row,SMILES,survival
1,Cc1ccc(NC(=O)C2CCN(c3nn4cc(-c5ccc(C)cc5)nc4s3)CC2)cc1,60%
2,O=C(Nc1nnc(S(=O)(=O)N2CCc3ccccc32)s1)c1ccccc1,19%
3,COc1ccc(N2CC(C(=O)NC3=NCCS3)CC2=O)cc1 (configuration not stated),102%
4,CCNc1c(NC(=O)c2ccccc2OCC)c(=O)oc2ccccc12,90%
5,Cc1c(Cl)ccc2sc(N3CCN(C(=O)CCS(=O)(=O)c4ccc(F)cc4)CC3)nc12,-3% (active)
6,COc1ccccc1N1CCN(CCC(=O)Nc2cccc(F)c2)CC1,76%
7,CCOc1cccc(C2c3c(oc4cc(C)c(C)cc4c3=O)C(=O)N2c2nc(C)c(C)s2)c1 (configuration not stated),71%
8,Cc1ccc2c(c1C)NC(=O)CC2c1ccc(Cl)cc1Cl (configuration not stated),1% (active)
9,COc1ccccc1NC(=O)c1cc2c(-c3ccccc3)nn(-c3ccccc3)c2s1,77%
10,C1CN(C(N2CCOCC2)N2CCOCC2)CCO1,104%
11,CCc1cccc(NC(=O)CSc2ncc3c(n2)-c2ccc(Cl)cc2N(Cc2ccccc2)S3(=O)=O)c1,101%
12,Cc1nn(C(=O)c2ccccc2)c(C)c1Sc1ccc(Cl)cc1,6% (active)
13,Cc1ccc(NS(=O)(=O)c2ccc3c(c2)NC(=O)CCS3)cc1C,63%
14,Cc1ccc(OCCn2c(CNc3cccc(C)c3)nc3ccccc32)cc1,-21% (active)
15,O=c1[nH]c(SCc2cccc(Cl)c2)nc2c1CCC2,91%
16,N=c1nc(SCCC(=O)O)ss1,112%
17,O=C(Cn1cc(S(=O)(=O)c2ccccc2)c(=O)c2cc3c(cc21)OCO3)Nc1ccc(Cl)cc1,65%
18,COc1ccc(CNC(=O)c2cccc(NC(=O)N3CCSc4ncccc43)c2)cc1,67%
19,COc1ccc(OC)c2sc(N3CCN(C(=O)C(C)(C)C)CC3)nc12,69%
20,CSc1ccc(CNC(=O)c2ccc3c(c2)N(C)C(=O)C2CCCCN32)cc1 (configuration not stated),83%
